# Reference: PubChem BioAssay AID1239 (SRMLSC, 2008)
# Out of some 190,000 compounds screened, about 3,100 (1.6%) were called active. This is one part of a sample in which actives are shown more often than they occur. Cut-off read from the data, not from the text of the source: active = fold change above about 3.3; inconclusive = no clear call, values can overlap the other calls; inactive = below that.
# Experiment: NF-kB upregulation, human neuronal cells – cell-based, HTS, primary screen (AID 1239)
# Conditions: NF-kB reporter expression, at 12.5 µM, hits give high values
row,Structure (SMILES),fold change
1,O=C(O)c1ccc(NC(=O)c2cn(-c3ccccc3)nc2-c2ccc(Cl)cc2)cc1,1.11 (inactive)
2,CCCCCc1ccc(-c2ccc(C(=O)O)cc2)nc1,6.88 (active)
3,CCCCCc1ccc(-c2ccc(OCC)cc2)nc1,1.81 (inactive)
4,CC(C)OC(=O)CN1CCN(c2ccc(Cl)cc2)CC1,1.18 (inactive)
5,CCOc1cc(NC(=O)CCl)c(OCC)cc1NC(C)=O,2.72 (inactive)
6,COc1cc([N+](=O)[O-])ccc1NC(=S)N1CCN(c2ccccn2)CC1,1 (inactive)
7,Cc1ccccc1Nc1nc(N)nc(CSc2nnc3ccccn23)n1,1.69 (inactive)
8,CSc1nc(N(C)NC(=O)c2cccc(C)c2)c2ccccc2n1,3.68 (active)
9,O=C(Nc1ccccc1)Nc1nc2ccccc2s1,8.18 (active)
10,O=C(O)c1ccc(N=NN2CCOCC2)cc1,1.3 (inactive)
11,CCCOc1ccc(C(=O)NCCc2ccccc2)cc1,6.46 (active)
12,Cc1cccc(C)c1Nc1nnc(SCC(=O)Nc2sccc2C#N)s1,1.08 (inactive)
13,CCOc1ncccc1C(=O)OCC(=O)NC1CC1,1.17 (inactive)
14,O=C(Nc1ccc(F)cc1)N1CCN(c2ccc(F)cc2)CC1,1.12 (inactive)
15,Cc1occc1C(=O)N1CCCc2ccccc21,1.12 (inactive)
16,C=CCNC(=O)CC12CC3CC(C1)CC(CC(=O)NCC=C)(C3)C2,1.38 (inactive)
17,CCOc1nc(-c2ccc(OC)cc2)ccc1-c1noc(-c2cc(OC)c(OC)c(OC)c2)n1,1.01 (inactive)
18,Cc1ccc(C(=O)NN(CCC#N)C2=NS(=O)(=O)c3ccccc32)cc1,1.06 (inactive)
19,CC(C(=O)NCC1CCCCC1)N(C)Cc1cccc(Cl)c1 (stereo not drawn),1.18 (inactive)
20,CC1CCCN(c2ccc(C(=O)NCCc3ccccc3)cn2)C1 (stereo not drawn),4.24 (active)
21,Nc1ccc(-c2nnc(-c3ccc(-c4ccccc4)cc3)o2)cc1,1.31 (inactive)
22,N#C/C=C\Oc1ccc(Cl)cc1N,3.39 (active)
23,O=C(Nc1ccc(Br)c2cccnc12)c1ccc(Cn2cc([N+](=O)[O-])cn2)o1,1.07 (inactive)
24,Cc1nc2ccccc2c(C)c1C(=O)c1ccc(F)cc1,0.8 (inactive)
25,COC(=O)CCNC(=O)c1ccc2[nH]c(C)c(C)c2c1,0.99 (inactive)
26,CC1(C)CC(=O)C(C2c3ccccc3S(=O)(=O)c3ccccc32)C(=O)C1,1.19 (inactive)

row,Structure (SMILES),fold change
1,CCc1c(C)sc(NC(=O)/C=C/c2ccc3c(c2)OCO3)c1C(=O)OC,1.05 (inactive)
2,Cn1c(=O)n(C)c2cc(C(=O)Nc3ccc4c(c3)OCO4)ccc21,1.54 (inactive)
3,COC(=O)c1ccc(CN2CCC(CO)(Cc3ccc(OC)cc3)CC2)cc1,1.33 (inactive)
4,COc1ccc(C(=O)NC(=S)Nc2ccc(N3CCCC3)cc2)cc1OC,0.99 (inactive)
5,Cc1c(NC(=O)CSc2nnnn2-c2ccc(C(=O)O)cc2)c(=O)n(-c2ccccc2)n1C,1.04 (inactive)
6,NC(=O)C1CCN(Cc2nc3c(Br)cc(Br)cc3c(=O)[nH]2)CC1,1.47 (inactive)
7,O=C(Nc1ccc2c(c1)OCCO2)C1CCCN(c2ncccn2)C1 (stereo not drawn),4.28 (active)
8,O=C(NNc1ncnc2c1cnn2-c1ccccc1)c1ccco1,1.27 (inactive)
9,O=c1[nH]c2cccnc2n(CCNc2ncc(C(F)(F)F)cc2Cl)c1=O,1.12 (inactive)
10,O=C(C1CCN(C2CCN(Cc3cccc4c3OCO4)CC2)CC1)N1CCOCC1,1.05 (inactive)
11,CC(=O)c1ccc(N=C2SCCCN2C(=O)C2CCCCC2)cc1,1.75 (inactive)
12,C=CCSc1nc2ccccc2[nH]1,1.17 (inactive)
13,CCc1ccc2c(c1)C1(NN=C(c3ccccc3)S1)C(=O)N2 (stereo not drawn),4.48 (active)
14,Cc1ccc(-c2nn(-c3cccc(F)c3)cc2CNCCc2ccncc2)o1,0.82 (inactive)
15,CC(=O)Nc1ccc(NC(=O)CN2CCCC(C)C2)c(Cl)c1 (stereo not drawn),4.21 (active)
16,O=C(NCc1ccccc1)C1=C[C@@H](c2ccc(C(F)(F)F)cc2)C[C@@H](OCc2ccc(CO)cc2)O1,0.94 (inactive)
17,O=C(O)CCn1c(SCc2cc(=O)n3ccccc3n2)nc2ccsc2c1=O,1.78 (inactive)
18,CCOC(=O)CCCNC(=O)COC(=O)/C=C/c1ccc2c(c1)OCO2,1.06 (inactive)
19,COc1ccccc1C1C2=C(COC2=O)Nc2cc3c(cc21)OCO3 (stereo not drawn),1.19 (inactive)
20,CCCCC(O)(CCCC)C(=O)NN(C(=O)CCl)c1ccccc1,4.9 (active)
21,COc1ccccc1CNC(=O)c1ccc(SC)cc1OC,1.42 (inactive)
22,O=C(Nc1ccc2sc3ccccc3c(=O)c2c1)c1ccccc1Cl,6.23 (active)
23,O=C(O)/C=C/c1ccc(S(=O)(=O)N2CCCCCC2)cc1,1.17 (inactive)
24,O=C(OCC(=O)c1c[nH]c2ccccc12)c1cccc(O)c1,5.31 (active)
25,NC(=O)c1ccc(NC(=O)COC(=O)C(Cc2ccccc2)NC(=O)c2ccccc2)cc1 (stereo not drawn),0.99 (inactive)
26,CN(C)c1ccnc2sc3c(=O)n(Cc4ccccc4)cnc3c12,0.86 (inactive)

row,Structure (SMILES),fold change
1,COc1cc(NC(=S)NCc2ccc(S(N)(=O)=O)cc2)cc(OC)c1,1.03 (inactive)
2,O=C(Nc1ccn(Cc2ccccc2)n1)c1cccc(F)c1,6.25 (active)
3,Cc1ccc(S(=O)(=O)N(NC2=NS(=O)(=O)c3ccccc32)C(=O)c2ccccc2)cc1,1.06 (inactive)
4,COc1cccc(C(=O)Nc2ccc(NC(=O)c3ccco3)cn2)c1,1.03 (inactive)
5,COc1ccc(-c2nc3cnccn3c2NC(C)(C)CC(C)(C)C)cc1O,0.68 (inactive)
6,COc1ccc2oc(-c3cccc(NC(=O)CSc4ccc(Cl)cc4)c3)nc2c1,5.09 (active)
7,Cc1ccc(-c2cn(S(=O)(=O)c3cccc([N+](=O)[O-])c3)nc2N)cc1,1.2 (inactive)
8,O=C(CN1CCOCC1)Nc1ccc(NC(=O)CN2CCOCC2)c(Cl)c1,1.01 (inactive)
9,CC(C)C(=O)Nc1c(C(=O)c2ccc(F)cc2)oc2ccccc12,0.89 (inactive)
10,NS(=O)(=O)c1ccc(NC(=O)COC(=O)c2ccc(Cl)nc2)cc1,0.87 (inactive)
11,Cc1ccc2cc3cc(C(=O)N4CCCCCC4)oc3nc2c1,4.26 (active)
12,CC(C)(C)NC(=O)CN(C(=O)c1ccc(Cl)nc1)c1cccc2ccccc12,0.94 (inactive)
13,Cc1cc(C)nc(N2CCC(C(=O)Nc3ccc4c(c3)OCCO4)CC2)n1,1.22 (inactive)
14,COc1ccccc1NC(=S)N1CCC(NC(=O)C23CC4CC(CC(C4)C2)C3)CC1,0.97 (inactive)
15,COCCNC(=O)/C(C#N)=C/c1nc(N(C)C)n(-c2ccc(F)cc2)c1Cl,1.11 (inactive)
16,Cn1cnnc1Sc1ccc(CN2CCN(C3CCCC3)C(CCO)C2)o1 (stereo not drawn),1.08 (inactive)
17,COc1ccc(S(=O)(=O)N2CCCCCC2)cc1C(=O)OCC(=O)Nc1cc(C)on1,0.91 (inactive)
18,c1ccc(Nc2nc(N3CCOCC3)c3ccccc3n2)cc1,0.6 (inactive)
19,CCCCCCCCC(=O)NCCOc1ccccc1,1.12 (inactive)
20,CNC(=S)N1N=C(c2ccccc2)CC1c1ccc(Br)cc1 (stereo not drawn),1.3 (inactive)
21,O=[N+]([O-])c1ccc(N2CCN(c3ccc(O)cc3)CC2)c(Cl)c1,4.06 (active)
22,COc1ccc(N(C)S(=O)(=O)c2cccc3nsnc23)cc1,1.25 (inactive)
23,O=C(CN1CCCCC1)Nc1ccccc1Cl,1.2 (inactive)
24,Cc1nc2ccc(NC(=O)C(F)(F)F)cc2o1,0.91 (inactive)
25,O=C(Nc1cccc(-c2nc3ncccc3o2)c1)c1ccco1,0.74 (inactive)
26,COc1ccc(C(=O)Nc2ccc3c(c2)OCO3)cc1OC,2.06 (inactive)

row,Structure (SMILES),fold change
1,COc1cccc(NC(=O)CS(=O)(=O)c2cn(CC(=O)N3CCOCC3)c3ccccc23)c1,0.88 (inactive)
2,O=C(COC(=O)C1CCCCC1)Nc1ccc([N+](=O)[O-])cc1,6.28 (active)
3,COc1cccc(/C(C)=N/Nc2ncc(Cl)cc2Cl)c1,1.88 (inactive)
4,CCC(CC)NC(=O)CSc1nnc(-c2c[nH]c3ccccc23)o1,1.09 (inactive)
5,CCOc1ccc2nc(Nc3nc4ccc(NC(C)=O)cc4s3)sc2c1,0.85 (inactive)
6,Cc1nc2cc(NC(=O)NCc3ccccc3)ccc2o1,1.54 (inactive)
7,COc1cc(CNCCN(C)C)ccc1OCc1c(F)cccc1Cl,1.11 (inactive)
8,N#Cc1c(NC(=O)C2CCCO2)sc2c1CCCCC2 (stereo not drawn),1.1 (inactive)
9,O=C(O)CSc1nnc(-c2ccc3c(c2)OCO3)n1-c1ccccc1,1.41 (inactive)
10,COc1ccc(NC(=O)c2ccc(OC)cc2)cc1,4.29 (active)
11,N/C(=N\OC(=O)CCc1ccccc1)c1cccnc1,1.31 (inactive)
12,COCc1nnc(NC(=O)c2ccc3c(c2)OCO3)s1,2.07 (inactive)
13,CN1CCNC(=O)C1CC(=O)N1CC=C(c2ccc(F)cc2)CC1 (stereo not drawn),1.04 (inactive)
14,O=C(Nc1ccccc1)c1cc2ccccc2[nH]1,3.43 (active)
15,O=Cc1ccc(Oc2cccc(C(F)(F)F)c2)nc1,1.2 (inactive)
16,COc1cc(C(=O)NCc2ccc(-n3cccc3)cc2)cc(OC)c1OC,1.25 (inactive)
17,CCCCSc1nnc(-c2ccc(C)cc2)o1,3.57 (active)
18,COc1cc(SC)ccc1C(=O)Nc1cc(C)ccn1,1.01 (inactive)
19,CC(NC(=O)COC(=O)c1ccc(Cl)cc1O)c1ccc(F)cc1 (stereo not drawn),1.15 (inactive)
20,O=C(Nc1ccc2c(c1)CCC2)c1ccc(Br)s1,11.1 (active)
21,O=C(Cc1ccccc1)NC(=S)Nc1ccc(N2CCCCC2)cc1,1.04 (inactive)
22,CC(C)CC(=O)N/C(N)=N/c1nc2ccccc2s1,8.73 (active)
23,COc1ccc(-n2c(C)cc(C(=O)CSc3nnc(-c4cccs4)o3)c2C)cc1,0.93 (inactive)
24,CC(C)Cc1cc(C(=O)NCCc2ccccc2)no1,3.27 (inactive)
25,COc1ccc2c3c(c(=O)oc2c1OCC(=O)C(C)(C)C)CCCC3,1.12 (inactive)
